The nature of assay [1]: optical density shifts of acrAB sulA E. coli – strain DRC41, OD650, 48 h, E. coli filamentation inducer project, primary screen (AID 1152).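 Also: E. coli MC1000 strain DRC41 lacking acrAB efflux pump and sulA.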 The note with it: higher = more signal, called active from +8 up or from −8 down.
Assay [2] is described as follows: probe aLefty1 binding on compound microarray – biochemical, small-molecule microarray, 635/667 nm fluorescence, primary screen (AID 1153).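 Also: score merges spot fluorescence with signal-to-noise ratio from the scanned slide images.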 The note with it: higher = more signal.
A short description of assay [3]: plasmodial surface anion channel blockers, osmotic lysis – cell-based, P. falciparum Indochina, OD700, 1 h, primary screen (AID 1154). Conditions: P. falciparum Indochina infected RBC osmotic lysis, higher = more signal, called active from +8 up or from −8 down.
Assay [4] in a line: plasmodial surface anion channel blockers, osmotic lysis – cell-based, P. falciparum Indochina, OD700, 2 h, primary screen (AID 1155).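 Also: lysis reports solute entry through the parasite surface anion channel PSAC.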 The note with it: P. falciparum Indochina infected erythrocytes, higher = more signal, called active from +8 up or from −8 down.
Assay [5] in a line: changes in parasitized red cell lysis, either direction – P. falciparum Indochina, OD700, 3 h, PSAC antagonist project, primary screen (AID 1156). Conditions: P. falciparum-infected erythrocytes, osmotic lysis, higher = more signal, called active from +8 up or from −8 down.
Assay [6] can be described thus: plasmodial surface anion channel blockers, osmotic lysis – cell-based, P. falciparum Indochina, OD700, 18 h, primary screen (AID 1157). The note with it: P. falciparum Indochina infected erythrocytes, osmotic lysis OD700, 18 h; higher = more signal, called active from +8 up or from −8 down.
Assay [7] is described as follows: S6 kinase pathway phospho-S6 level changes – cell-based, A549, cytoblot, luminescence, serum-stimulated, primary screen (AID 1158).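 Also: serum-stimulated A549 lung adenocarcinoma cells; signal is phosphorylated S6 detected by cytoblot immunostaining with HRP secondary.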 Conditions: 5 h, higher = more signal.
For assay [8], the target named is NADPH oxidase 2 (Homo sapiens) (UniProt P04839). Put plainly: compounds shifting NOX2 Amplex Red fluorescence – cell-based, HEK293-NOX2, PMA-stimulated, NOX inhibitor project, primary screen (AID 1159). Also: test concentration not given here. The note with it: 45 min, higher = more signal, called active from +8 up or from −8 down.
Assay [9] addresses NADPH oxidase 4 (Homo sapiens) (UniProt Q9NPH5). Put plainly: compounds shifting NOX4 Amplex Red fluorescence – cell-based, HEK293-NOX4, tetracycline-induced, NOX inhibitor project, primary screen (AID 1160). Conditions: HEK293-NOX4, Amplex Red H2O2 fluorescence, 45 min; higher = more signal, called active from +8 up or from −8 down.
Assay [10] concerns the target NADPH oxidase 5 (Homo sapiens) (UniProt Q96PH1). Put plainly: compounds shifting NOX5 Amplex Red fluorescence – cell-based, HEK293-NOX5, NOX inhibitor project, primary screen (AID 1161). Conditions: HEK293-NOX5, ionomycin, 45 min, higher = more signal.

The source made the active and inactive calls.

Chain of NADPH oxidase 2 (Homo sapiens) (P04839 whole entry, looked up): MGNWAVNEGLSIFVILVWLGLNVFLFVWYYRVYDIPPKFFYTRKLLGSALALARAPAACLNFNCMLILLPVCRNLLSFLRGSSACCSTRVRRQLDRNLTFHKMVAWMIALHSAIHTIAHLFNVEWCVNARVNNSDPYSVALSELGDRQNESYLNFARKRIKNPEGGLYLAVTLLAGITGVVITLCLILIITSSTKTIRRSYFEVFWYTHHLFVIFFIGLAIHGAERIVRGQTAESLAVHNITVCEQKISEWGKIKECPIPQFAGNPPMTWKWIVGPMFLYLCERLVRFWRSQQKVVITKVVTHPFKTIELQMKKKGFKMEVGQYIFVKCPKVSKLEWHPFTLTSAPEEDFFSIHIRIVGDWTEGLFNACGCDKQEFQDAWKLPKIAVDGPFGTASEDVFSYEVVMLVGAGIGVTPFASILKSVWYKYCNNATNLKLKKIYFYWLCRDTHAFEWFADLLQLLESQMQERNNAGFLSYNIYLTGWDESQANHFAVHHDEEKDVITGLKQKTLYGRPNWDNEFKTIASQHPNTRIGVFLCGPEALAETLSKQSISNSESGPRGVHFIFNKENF
Chain of NADPH oxidase 5 (Homo sapiens) (Q96PH1 whole entry, looked up): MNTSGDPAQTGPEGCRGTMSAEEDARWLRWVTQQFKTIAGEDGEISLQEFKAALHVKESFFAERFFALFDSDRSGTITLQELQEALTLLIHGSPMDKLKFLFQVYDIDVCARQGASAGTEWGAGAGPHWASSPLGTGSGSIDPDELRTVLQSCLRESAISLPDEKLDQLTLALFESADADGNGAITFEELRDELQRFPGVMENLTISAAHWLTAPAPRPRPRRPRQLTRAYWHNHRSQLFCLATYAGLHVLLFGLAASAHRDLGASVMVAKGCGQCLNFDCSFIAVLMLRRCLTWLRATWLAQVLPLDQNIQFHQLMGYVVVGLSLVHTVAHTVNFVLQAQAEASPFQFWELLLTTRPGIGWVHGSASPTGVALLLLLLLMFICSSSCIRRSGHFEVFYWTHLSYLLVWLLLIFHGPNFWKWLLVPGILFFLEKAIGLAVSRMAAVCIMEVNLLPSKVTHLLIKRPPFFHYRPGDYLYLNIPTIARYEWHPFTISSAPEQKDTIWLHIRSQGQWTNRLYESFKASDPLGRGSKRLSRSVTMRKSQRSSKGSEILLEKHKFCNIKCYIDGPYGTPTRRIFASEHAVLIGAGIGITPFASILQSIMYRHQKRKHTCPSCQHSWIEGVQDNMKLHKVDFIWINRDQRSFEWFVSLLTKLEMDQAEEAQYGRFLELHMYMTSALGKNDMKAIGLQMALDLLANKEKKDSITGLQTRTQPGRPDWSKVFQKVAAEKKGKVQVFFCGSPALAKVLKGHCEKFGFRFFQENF
Chain of NADPH oxidase 4 (Homo sapiens) (Q9NPH5 whole entry, looked up): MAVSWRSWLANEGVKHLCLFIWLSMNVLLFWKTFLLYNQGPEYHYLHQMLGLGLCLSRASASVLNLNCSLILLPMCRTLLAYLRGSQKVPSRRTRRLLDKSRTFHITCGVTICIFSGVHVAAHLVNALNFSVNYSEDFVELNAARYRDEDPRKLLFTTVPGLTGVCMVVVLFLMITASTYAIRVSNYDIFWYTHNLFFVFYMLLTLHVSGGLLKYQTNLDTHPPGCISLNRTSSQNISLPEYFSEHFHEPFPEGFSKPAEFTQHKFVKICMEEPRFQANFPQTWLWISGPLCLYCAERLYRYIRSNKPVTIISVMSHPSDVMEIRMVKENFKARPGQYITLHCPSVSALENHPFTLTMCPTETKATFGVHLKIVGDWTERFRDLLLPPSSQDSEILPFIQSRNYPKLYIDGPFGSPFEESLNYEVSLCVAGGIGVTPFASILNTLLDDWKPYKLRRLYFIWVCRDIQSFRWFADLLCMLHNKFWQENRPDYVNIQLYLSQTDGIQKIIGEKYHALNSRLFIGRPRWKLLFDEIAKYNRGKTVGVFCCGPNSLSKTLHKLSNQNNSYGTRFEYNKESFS

On to `COc1ccc([Si](C)(C)[C@@H]2[C@@H](CC(=O)N3Cc4ccccc4C[C@H]3CO)O[C@]3(C(=O)N(Cc4cccc(N5C(=O)c6cccc7cccc5c67)c4)c4ccccc43)[C@H]2C)cc1`, for which the z-score was -0.721 (inactive) in assay [1]; 2.4 (inactive) in assay [3]; 0.963 (inactive) in [4]; -0.369 (inactive) in assay [5]; 0.376 (inactive) in assay [6]; 0.015 in assay [7]. Also, the figures for the z-score in assay [8], in assay [9] and in assay [10] were -0.579 (inactive), 0.668 (inactive) and 2.34, respectively. In assay [2], this compound came in with a composite z-score of -0.0601.
Regarding `CCOC(=O)C[C@H]1[C@H](OC(=O)c2cc3ccccc3oc2=O)[C@@H](NC(=O)c2ccc(-c3ccccc3)cc2)c2cc(OCCCO)ccc2N1C(=O)c1ccc2ccccc2n1`, the z-score in [1] is -0.216 (inactive); in [3] it was 3.37 (inactive); in assay [4], 1.07 (inactive); in [5] it was 0.723 (inactive); in assay [6], 0.523 (inactive); in assay [7], -0.577. Besides, the figures for the z-score in assay [8], in assay [9] and in assay [10] were 0.858 (inactive), 0.688 (inactive) and 1.11, respectively. The composite z-score in assay [2] turned out to be 0.132.
Turning to `COCCCNC(=O)[C@@]1(Cc2ccccc2N=[N+]=[N-])COC(c2ccc(OCCCO)cc2)=N1`, the z-score in [1] is 1.21 (inactive); in assay [3] it was 27.4 (active); in assay [4], 16.4 (active); in assay [5] it was 2.03 (inactive); in assay [6], 2.36 (inactive); in assay [7], -0.44. In addition, the z-score was -1.62 (inactive) in assay [8], 0.528 (inactive) in [9] and -0.146 in [10]. Besides, the composite z-score in assay [2] came to 0.35.
With `COCCOC(=O)N1C(=O)[C@@]2(c3cc(C#Cc4ccc(OC)cc4)ccc31)[C@H](C(=O)Nc1nc3ccccc3s1)[C@H]1C(=O)O[C@H](c3ccccc3)[C@H](c3ccccc3)N1[C@@H]2c1ccc(OCCO)cc1`, the z-score was -0.221 (inactive) in assay [1]; 6.99 (inactive) in [3]; 3.22 (inactive) in [4]; 1.26 (inactive) in [5]; 2.25 (inactive) in [6]; -0.45 in assay [7]. Also, the figures for the z-score in assay [8], in assay [9] and in [10] were 2.03 (inactive), -1.07 (inactive) and 0.518, respectively. The composite z-score in assay [2] was found to be 0.0524.
`COCCOC(=O)N1C(=O)[C@@]2(c3cc(C#CCC(C(=O)OC)C(=O)OC)ccc31)[C@H](C(=O)N1CCc3cc(OC)c(OC)cc3C1)[C@H]1C(=O)O[C@H](c3ccccc3)[C@H](c3ccccc3)N1[C@@H]2c1ccc(OCCO)cc1`: the z-score in [1] was -0.763 (inactive); in assay [3], 9.36 (active); in assay [4] it was 2.73 (inactive); in assay [5], 0.57 (inactive); in [6], 1.67 (inactive); in assay [7], -0.37. The z-score was 1.98 (inactive) in assay [8], 1.19 (inactive) in [9] and 1.42 in assay [10]. For the same compound, the composite z-score in assay [2] was 0.54.
For `COCCCNC(=O)[C@@]1(Sc2ccc(C)cc2)CC(=O)N(C2CCCCC2)[C@@H]1c1ccc(CO)cc1`, the z-score is -0.204 (inactive) in assay [1]; 0.309 (inactive) in assay [3]; 0.17 (inactive) in assay [4]; 0.0051 (inactive) in [5]; 0.326 (inactive) in [6]; 0.0394 in [7]. Also, the figures for the z-score in assay [8], in assay [9] and in assay [10] were 0.175 (inactive), -0.512 (inactive) and -1.3, respectively. Moreover, the composite z-score in [2] was 0.0209.
Turning to `COCCOC(=O)N1C(=O)[C@@]2(c3cc(C#CC4=CCCCC4)ccc31)[C@H](c1ccc(O)cc1)N1[C@H](c3ccccc3)[C@H](c3ccccc3)OC(=O)[C@H]1[C@@H]2C(=O)N1CCN(c2ncccn2)CC1`, the z-score in assay [1] is -0.202 (inactive); in [3], -0.0088 (inactive); in [4] it was 0.18 (inactive); in assay [5] it was 0.299 (inactive); in assay [6], 0.0164 (inactive); in assay [7] it was -0.229. Further, the z-score in assay [8] is 0.347 (inactive); in assay [9], -0.0204 (inactive); in assay [10], 0.715. Also, in assay [2], the composite z-score is -0.183.
For `CC(C)[Si](C#C[Si](C(C)C)(C(C)C)C(C)C)(O[C@H](C)c1cn([C@H](CO)Cc2ccccc2)nn1)C(C)C`, the z-score was 2.09 (inactive) in assay [1]; 0.532 (inactive) in assay [3]; 0.655 (inactive) in [4]; -0.116 (inactive) in assay [5]; 0.359 (inactive) in assay [6]; 0.479 in assay [7]. Further, the z-score is -1.96 (inactive) in assay [8], 0.188 (inactive) in assay [9] and 0.0884 in assay [10]. In addition, in assay [2], the composite z-score is -0.212.
Consider `CC(=O)NCCCC[C@@H]1NC(=O)[C@H]2C[C@@H](C(=O)NCCCC[N+](C)(C)C)[C@@H](c3cccc(OCCO)c3)N2C1=O`, for which the z-score in assay [1] is 0.485 (inactive); in [3], 2.46 (inactive); in assay [4], 0.331 (inactive); in assay [5], -1.58 (inactive); in [6], 0.374 (inactive); in [7] it was -0.611. The z-score in assay [8] was -1.23 (inactive); in [9], -0.477 (inactive); in [10] it was -1.08. Moreover, the composite z-score in assay [2] amounted to 0.165.
With `O=C1OCCC=C[C@H]2OC34C=CCN(Cn5nnc6ccccc65)C(=O)[C@H]3N(CCCCCCO)C(=O)[C@@H]4C12` (stereo not given in full), the z-score in [1] is -0.051 (inactive); in assay [3], 0.987 (inactive); in assay [4] it was 1.02 (inactive); in assay [5] it was 0.946 (inactive); in [6], 0.748 (inactive); in assay [7], 0.916. For the same compound, the z-score in [8] is 0.94 (inactive); in assay [9], -0.201 (inactive); in [10], 2.2. In [2], this compound had a composite z-score of -0.81.
Turning to `CC(C)C(CO)N1C(=O)[C@@H]2C3C(=O)OCCC/C=C\[C@H]3OC23C=CCN(C(C)(C)C)C(=O)[C@@H]13` (stereo not given in full), the z-score in [1] was -0.69 (inactive); in [3] it was 0.502 (inactive); in [4], 0.488 (inactive); in assay [5], 0.441 (inactive); in assay [6] it was 0.478 (inactive); in [7], -0.668. In addition, the z-score in assay [8] was 1.57 (inactive); in assay [9], 0.339 (inactive); in assay [10], 2.34. In assay [2], the composite z-score was -0.142.
Consider `[N-]=[N+]=NCc1ccccc1[C@H]1OC(c2ccc(OCCCO)cc2)=N[C@@]1(CCS(=O)(=O)c1ccccc1)C(=O)NCC(O)CO` (stereo not given in full), for which the z-score is -0.0559 (inactive) in assay [1]; 27.1 (active) in assay [3]; 21.1 (active) in assay [4]; 2.23 (inactive) in assay [5]; 2.78 (inactive) in assay [6]; 0.123 in [7]. Moreover, the values for the z-score in assay [8], in assay [9] and in assay [10] were 1.47 (inactive), 1.1 (inactive) and 1.64, respectively. Moreover, the composite z-score in assay [2] was 0.675.

Source of the values: PubChem BioAssay.
